Source: PubChem BioAssay (NCI)
Several values for one entry are separate records, joined by “and”; a condition that tells them apart may be missing. Equal values may be shown once. The panel holds about 83,000 compounds, 20% with a hit somewhere; the sample as a whole holds those more often.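 Growth was measured after 48 h exposure to one concentration of compound in 96-well plates. Values under 10 count as active.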 More than one record can exist for a structure, and the calls need not agree. Activity calls are given as the source filed them.

Experiments:
Assay in all cases: NCI-60 one-dose screen, 48 h (100 = growth as untreated, 0 = no growth, -100 = all killed)
SK-MEL-2 melanoma = details: 10 µM unless noted
EKVX NSCLC = details: 10 µM unless noted
SN12C renal = details: 10 µM unless noted
UO-31 renal = details: 10 µM unless noted
TK-10 renal = test system: TK-10 renal
ACHN renal = details: 10 µM unless noted
CAKI-1 renal = details: 10 µM unless noted
A498 renal = details: 10 µM unless noted
CCRF-CEM leukemia = details: 10 µM unless noted
MOLT-4 leukemia = details: 10 µM unless noted

Compound	growth (SK-MEL-2 melanoma)	growth (EKVX NSCLC)	growth (SN12C renal)	growth (UO-31 renal)	growth (TK-10 renal; 10 µM unless noted)	growth (ACHN renal)	growth (CAKI-1 renal)	growth (A498 renal)	growth (CCRF-CEM leukemia)	growth (MOLT-4 leukemia)	growth (TK-10 renal; 10 µM)	growth (TK-10 renal; 100 µM)
Nc1nc(-c2ccccc2)nc(N)c1N=O	88% (inactive)	89.1% (inactive)	74% (inactive)	45.8% (inactive)	51.6% (inactive)	58.9% (inactive)	32.4% (inactive)	112% (inactive)	34.8% (inactive)	58.1% (inactive)		
CCCCCCCCCCCCCCCCCC[S+](C)CC (configuration not stated)	48.1% (inactive)	91.7% (inactive)	25.7% (inactive)	59.6% (inactive)	9.52% (active)	16.2% (inactive)	66.5% (inactive)	63.2% (inactive)	14.6% (inactive)	-4.95% (active)		
N#CC(I)CS(=O)(=O)c1ccccc1 (configuration not stated)	91.6% (inactive)	103% (inactive)	93.4% (inactive)	77.2% (inactive)	89.7% (inactive)	36.7% (inactive)	55.4% (inactive)	121% (inactive)	3.27% (active)	88.9% (inactive)		
Cc1ccccc1N=C(N)Nc1ccccc1C (tested in a mixture with another compound)	85.7% (inactive)	85.3% (inactive)	82.8% (inactive)	71.1% (inactive)	67.8% (inactive)	77.9% (inactive)	52.9% (inactive)	96.8% (inactive)	9.64% (active)	37.1% (inactive)		
O=C1C=CC(=O)N1c1ccc(O)cc1	107% (inactive)	109% (inactive)	104% (inactive)	98.5% (inactive)	103% (inactive)	94.3% (inactive)	107% (inactive)	104% (inactive)	81% (inactive)	104% (inactive)		
c1ccc2sc(SSN3CC4CCC(CC4)C3)nc2c1	124% (inactive)	106% (inactive)	104% (inactive)	55.1% (inactive)	121% (inactive)	98.3% (inactive)	104% (inactive)	142% (inactive)	111% (inactive)	56.3% (inactive)		
O=C(/C=C/c1ccccc1)c1ccccc1O	98.6% (inactive)	89.2% (inactive)	92.1% (inactive)	64.6% (inactive)	94.3% (inactive)	87% (inactive)	75.2% (inactive)	98.3% (inactive)	55.1% (inactive)	70.2% (inactive)		
Cc1cc(C(=O)c2ccc(Cl)cc2)ccc1O	125% (inactive)	81% (inactive)	89.3% (inactive)	84.7% (inactive)	87% (inactive)	87.3% (inactive)	90.5% (inactive)	76.1% (inactive)	96.9% (inactive)	102% (inactive)		
COc1ccc(/C=C2/C(=O)ON=C2C)cc1	96% (inactive)	109% (inactive)	95.6% (inactive)	99% (inactive)	96.5% (inactive)	118% (inactive)	102% (inactive)	100% (inactive)	105% (inactive)	107% (inactive)		
OC(c1cc(-c2ccc(C(F)(F)F)cc2)nc(C(F)(F)F)c1)C1CCCCN1 (configuration not stated)	-61% (active) and 21.8% (inactive)	27.2% (inactive) and 3.74% (active) and 67.6% (inactive)	-50.3% (active) and -86.4% (active) and 28.5% (inactive)	15.4% (inactive) and -59.3% (active) and 30.6% (inactive)	-57.8% (active) and -14.4% (active) and 50.3% (inactive)	-24% (active) and 0.945% (active) and 24.3% (inactive)	-7.29% (active) and -52.3% (active) and 45.9% (inactive)	28% (inactive) and -60.5% (active) and 46.4% (inactive)	0.247% (active) and -56.8% (active) and 17% (inactive)	-21.7% (active) and -2.33% (active)		
CCCCCCCCCCCC[n+]1ccc2ccccc2c1	-24.7% (active)	-4.82% (active)	-18.4% (active)	-23.8% (active)	-46.7% (active)	13% (inactive)	40.9% (inactive)	77.6% (inactive)	3.12% (active)	-25.9% (active)		
O=[N+]([O-])C=C(c1ccccc1)c1ccccc1	95.5% (inactive)	71% (inactive)	81.1% (inactive)	60.9% (inactive)	84.8% (inactive)	85.4% (inactive)	57.1% (inactive)	124% (inactive)	68.6% (inactive)	70.9% (inactive)		
CC(C)=CCCC(C)C1=C(O)C(=O)C(C)=CC1=O (configuration not stated)	92.9% (inactive)	122% (inactive)	106% (inactive)	-98.3% (active)		-39% (active)	88.4% (inactive)	92.9% (inactive)		-30.1% (active)	5.08% (active)	-99.3% (active) and -84.7% (active)
Nc1cccc2cccc([N+](=O)[O-])c12	98.3% (inactive)	120% (inactive)	107% (inactive)	74.7% (inactive)	109% (inactive)	116% (inactive)	107% (inactive)	104% (inactive)	102% (inactive)			
Clc1ccc(Cc2nc3ccccc3s2)cc1	110% (inactive)	86.5% (inactive)	86.1% (inactive)	61.2% (inactive)	119% (inactive)	98.5% (inactive)	96.3% (inactive)	117% (inactive)	93.1% (inactive)	92.6% (inactive)		
O=[N+]([O-])c1ccc(Oc2ccccc2Cl)c([N+](=O)[O-])c1	88.6% (inactive)	104% (inactive)	90.4% (inactive)	81.9% (inactive)	98.7% (inactive)	100% (inactive)	82.7% (inactive)	84.7% (inactive)	57.8% (inactive)	22.7% (inactive)		
O=C1c2ccccc2C(=O)c2c(O)c(Cl)cc(O)c21	124% (inactive)	98.3% (inactive)	96.5% (inactive)	79.8% (inactive)	89.4% (inactive)	92.1% (inactive)	95.1% (inactive)	91% (inactive)	64.3% (inactive)	75.9% (inactive)		
O=C(NNc1ccccc1)OCc1ccccc1	86.1% (inactive)	91% (inactive)	84.9% (inactive)	56.8% (inactive)	90% (inactive)	50.2% (inactive)	28.3% (inactive)	86.1% (inactive)	22% (inactive)	26.9% (inactive)		
O=C(/C=C/C(Cl)(Cl)Cl)Nc1ccc(Cl)cc1	84.6% (inactive)	94.2% (inactive)	101% (inactive)	-78% (active)	129% (inactive)	104% (inactive)	101% (inactive)	101% (inactive)	73.2% (inactive)	84.2% (inactive)		
O=C(c1ccc(O)c(Br)c1)c1ccc(O)c(Br)c1	105% (inactive)	112% (inactive)	94.4% (inactive)	98.5% (inactive)	99.4% (inactive)	102% (inactive)	119% (inactive)	93.9% (inactive)	109% (inactive)			
O=C1C=Cc2ccccc2/C1=C/c1nc(-c2ccccc2)oc1O	99.1% (inactive)	78.7% (inactive)	94.8% (inactive)	65.5% (inactive)	136% (inactive)	81.9% (inactive)	86.8% (inactive)	113% (inactive)	110% (inactive)	96.5% (inactive)		
CCOC(=O)/C(=C\c1ccc2ccccc2c1)P(=O)(OCC)OCC	54.7% (inactive)	71% (inactive)	17% (inactive)	12.4% (inactive)	61.4% (inactive)	14% (inactive)	45.5% (inactive)	55.3% (inactive)	-36.6% (active)	-25.1% (active)		
CC1(C)OC2C(COC(c3ccccc3)(c3ccccc3)c3ccccc3)OC(c3c[nH]c4c(N)ncnc34)C2O1 (configuration not stated)	69.8% (inactive)	55.3% (inactive)	50.1% (inactive)	58.3% (inactive)	84.2% (inactive)	52.2% (inactive)	56.6% (inactive)	74.7% (inactive)	36.3% (inactive)	-7.93% (active)		
NC(=S)N/N=C\c1nccc2c(N)cccc12	39.3% (inactive)	34.5% (inactive)	8.66% (active)	-8.44% (active)	48% (inactive)	-7.84% (active)	-23.9% (active)	12.2% (inactive)	8.4% (active)	3.28% (active)		
COc1ccc(NC(=O)/C(=C/N2C(=O)/C(=C/c3ccc(OC)c(OC)c3)NC2=S)C(C)=O)cc1	87.1% (inactive)	93.5% (inactive)	80.8% (inactive)	54.6% (inactive)	110% (inactive)	79.6% (inactive)	92.3% (inactive)	87.6% (inactive)	80.3% (inactive)			
Cc1cc(C)c([I+]c2c(C)cc(C)cc2C)c(C)c1	-44.1% (active)	4.01% (active)	-66.2% (active)	-20.4% (active)	12.7% (inactive)	-16.1% (active)	29.2% (inactive)	45% (inactive)	-29.5% (active)	-41.1% (active)		
CCCCCC/C=C1\CCC(CN2CCCC2)C1=O (configuration not stated)	114% (inactive)	113% (inactive)	103% (inactive)	90.4% (inactive)	124% (inactive)	114% (inactive)	102% (inactive)	94.1% (inactive)	33.1% (inactive)	60.2% (inactive)		
Nc1ccc(-c2ccc(N)c(S(=O)(=O)O)c2)cc1S(=O)(=O)O	127% (inactive)	119% (inactive)	102% (inactive)	94.5% (inactive)	122% (inactive)	105% (inactive)	123% (inactive)	141% (inactive)	127% (inactive)	131% (inactive)		
